Assay results reported in the supplement of paper PMC12067093, “Discovery and optimisation of a covalent ligand for TRIM25 and its application to targeted protein ubiquitination” (Chemical Science, 2025).
About 21,000 targets were measured; listed, in parts, are those with the largest changes and a random draw of the rest.

Compound: Cc1cc(ccc1-c1ccccc1)C(=O)N1CCCN(CC1)C(=O)CCl [compound 10]
Test: probe-labelled cysteine peptide fold change vs DMSO (competition) (log2 fold change); higher = less target engagement (more negative = stronger competition)
Settings: THP-1, incubation time: 4 h
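Further: competitive profiling in live THP-1 cells: cysteine peptides tagged with an iodoacetamide desthiobiotin (IA-DTB) probe, intensity after compound treatment relative to DMSO-treated cells.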

Sequence of UniProt P36507 (P36507 whole entry, looked up): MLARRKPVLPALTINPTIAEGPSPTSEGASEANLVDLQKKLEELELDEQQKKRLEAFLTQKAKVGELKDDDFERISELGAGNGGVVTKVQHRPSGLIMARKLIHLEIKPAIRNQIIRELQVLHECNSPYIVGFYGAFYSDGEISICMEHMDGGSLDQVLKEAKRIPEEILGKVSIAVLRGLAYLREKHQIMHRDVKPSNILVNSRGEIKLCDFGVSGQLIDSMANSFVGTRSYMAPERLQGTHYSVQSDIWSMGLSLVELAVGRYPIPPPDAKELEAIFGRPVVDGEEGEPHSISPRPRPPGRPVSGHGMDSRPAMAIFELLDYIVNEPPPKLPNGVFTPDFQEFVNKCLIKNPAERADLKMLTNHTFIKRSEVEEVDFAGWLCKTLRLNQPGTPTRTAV
Sequence of UniProt Q96PE7 (Q96PE7 whole entry): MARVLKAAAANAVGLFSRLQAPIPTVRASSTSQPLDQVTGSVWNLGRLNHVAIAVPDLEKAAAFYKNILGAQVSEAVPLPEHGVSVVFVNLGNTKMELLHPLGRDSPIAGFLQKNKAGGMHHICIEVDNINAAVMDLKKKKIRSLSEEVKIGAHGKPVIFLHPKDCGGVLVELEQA
Sequence of UniProt Q8N3F8 (Q8N3F8 whole entry, looked up): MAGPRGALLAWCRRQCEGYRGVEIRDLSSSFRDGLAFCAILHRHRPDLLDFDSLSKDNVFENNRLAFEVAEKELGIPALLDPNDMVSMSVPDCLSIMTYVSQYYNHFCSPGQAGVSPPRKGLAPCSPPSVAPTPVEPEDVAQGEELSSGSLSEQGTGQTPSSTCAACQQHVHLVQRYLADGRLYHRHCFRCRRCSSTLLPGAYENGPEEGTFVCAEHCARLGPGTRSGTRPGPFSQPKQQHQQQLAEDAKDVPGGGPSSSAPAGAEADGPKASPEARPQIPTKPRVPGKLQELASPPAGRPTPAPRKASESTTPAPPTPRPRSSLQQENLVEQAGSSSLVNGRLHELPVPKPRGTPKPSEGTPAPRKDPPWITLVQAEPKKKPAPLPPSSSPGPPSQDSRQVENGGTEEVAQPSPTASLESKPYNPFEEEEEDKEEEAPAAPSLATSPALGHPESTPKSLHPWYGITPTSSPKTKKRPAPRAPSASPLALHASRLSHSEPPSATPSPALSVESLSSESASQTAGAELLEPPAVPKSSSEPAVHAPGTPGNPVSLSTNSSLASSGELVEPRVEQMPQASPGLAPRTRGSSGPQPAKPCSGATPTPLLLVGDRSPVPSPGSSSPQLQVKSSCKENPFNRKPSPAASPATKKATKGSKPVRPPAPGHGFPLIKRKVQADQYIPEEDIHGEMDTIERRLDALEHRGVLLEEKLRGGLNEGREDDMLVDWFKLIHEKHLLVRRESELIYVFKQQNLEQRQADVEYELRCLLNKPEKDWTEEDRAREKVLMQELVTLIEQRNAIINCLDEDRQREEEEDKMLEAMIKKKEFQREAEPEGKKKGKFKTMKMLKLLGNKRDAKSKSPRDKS
Sequence of UniProt Q8NHJ6 (Q8NHJ6 whole entry, looked up): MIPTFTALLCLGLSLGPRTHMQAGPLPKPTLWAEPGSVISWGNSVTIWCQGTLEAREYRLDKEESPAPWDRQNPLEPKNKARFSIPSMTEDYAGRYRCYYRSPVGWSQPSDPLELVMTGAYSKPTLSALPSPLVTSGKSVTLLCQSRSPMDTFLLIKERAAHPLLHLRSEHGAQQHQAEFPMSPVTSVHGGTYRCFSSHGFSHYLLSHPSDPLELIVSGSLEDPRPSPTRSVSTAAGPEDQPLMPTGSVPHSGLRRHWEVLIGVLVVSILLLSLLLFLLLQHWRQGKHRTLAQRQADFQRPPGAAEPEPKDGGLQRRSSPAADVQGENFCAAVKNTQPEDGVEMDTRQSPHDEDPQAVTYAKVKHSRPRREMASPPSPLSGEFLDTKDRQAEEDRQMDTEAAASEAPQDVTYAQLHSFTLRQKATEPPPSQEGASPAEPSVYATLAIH
Sequence of UniProt Q99707 (Q99707 whole entry, looked up): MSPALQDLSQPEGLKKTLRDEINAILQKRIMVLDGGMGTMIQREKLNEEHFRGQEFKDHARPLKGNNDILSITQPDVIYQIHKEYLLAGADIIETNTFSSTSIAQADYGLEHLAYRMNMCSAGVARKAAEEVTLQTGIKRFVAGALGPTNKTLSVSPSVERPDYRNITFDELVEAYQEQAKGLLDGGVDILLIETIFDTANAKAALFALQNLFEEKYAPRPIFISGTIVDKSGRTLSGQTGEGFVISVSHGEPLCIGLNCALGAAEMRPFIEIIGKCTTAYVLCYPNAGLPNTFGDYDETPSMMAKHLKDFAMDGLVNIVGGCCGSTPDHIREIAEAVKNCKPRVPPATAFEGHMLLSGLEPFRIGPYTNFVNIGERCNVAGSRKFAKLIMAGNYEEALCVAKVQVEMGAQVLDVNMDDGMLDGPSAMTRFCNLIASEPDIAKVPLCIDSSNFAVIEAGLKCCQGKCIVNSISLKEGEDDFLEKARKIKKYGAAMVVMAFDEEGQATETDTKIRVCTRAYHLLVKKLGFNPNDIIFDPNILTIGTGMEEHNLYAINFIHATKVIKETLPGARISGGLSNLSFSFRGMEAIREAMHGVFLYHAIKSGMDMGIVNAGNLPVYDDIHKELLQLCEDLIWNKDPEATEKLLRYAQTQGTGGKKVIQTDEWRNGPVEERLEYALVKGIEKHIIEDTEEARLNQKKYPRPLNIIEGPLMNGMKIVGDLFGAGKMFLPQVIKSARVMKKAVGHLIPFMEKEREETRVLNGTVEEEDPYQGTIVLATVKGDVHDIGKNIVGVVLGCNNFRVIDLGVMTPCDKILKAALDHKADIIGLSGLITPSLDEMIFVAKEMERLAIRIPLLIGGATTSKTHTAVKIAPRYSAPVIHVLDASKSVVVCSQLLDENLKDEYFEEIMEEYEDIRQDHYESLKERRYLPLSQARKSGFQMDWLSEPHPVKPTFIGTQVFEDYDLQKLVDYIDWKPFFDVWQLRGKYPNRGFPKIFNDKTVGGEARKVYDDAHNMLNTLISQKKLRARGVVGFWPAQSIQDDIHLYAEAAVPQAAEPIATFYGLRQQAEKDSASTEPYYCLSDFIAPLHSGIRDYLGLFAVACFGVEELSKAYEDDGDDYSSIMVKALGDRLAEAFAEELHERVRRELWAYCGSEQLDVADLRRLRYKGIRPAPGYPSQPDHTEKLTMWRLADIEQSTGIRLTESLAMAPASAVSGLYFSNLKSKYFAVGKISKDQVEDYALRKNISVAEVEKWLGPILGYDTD
Sequence of UniProt Q86YT6 (Q86YT6 whole entry, looked up): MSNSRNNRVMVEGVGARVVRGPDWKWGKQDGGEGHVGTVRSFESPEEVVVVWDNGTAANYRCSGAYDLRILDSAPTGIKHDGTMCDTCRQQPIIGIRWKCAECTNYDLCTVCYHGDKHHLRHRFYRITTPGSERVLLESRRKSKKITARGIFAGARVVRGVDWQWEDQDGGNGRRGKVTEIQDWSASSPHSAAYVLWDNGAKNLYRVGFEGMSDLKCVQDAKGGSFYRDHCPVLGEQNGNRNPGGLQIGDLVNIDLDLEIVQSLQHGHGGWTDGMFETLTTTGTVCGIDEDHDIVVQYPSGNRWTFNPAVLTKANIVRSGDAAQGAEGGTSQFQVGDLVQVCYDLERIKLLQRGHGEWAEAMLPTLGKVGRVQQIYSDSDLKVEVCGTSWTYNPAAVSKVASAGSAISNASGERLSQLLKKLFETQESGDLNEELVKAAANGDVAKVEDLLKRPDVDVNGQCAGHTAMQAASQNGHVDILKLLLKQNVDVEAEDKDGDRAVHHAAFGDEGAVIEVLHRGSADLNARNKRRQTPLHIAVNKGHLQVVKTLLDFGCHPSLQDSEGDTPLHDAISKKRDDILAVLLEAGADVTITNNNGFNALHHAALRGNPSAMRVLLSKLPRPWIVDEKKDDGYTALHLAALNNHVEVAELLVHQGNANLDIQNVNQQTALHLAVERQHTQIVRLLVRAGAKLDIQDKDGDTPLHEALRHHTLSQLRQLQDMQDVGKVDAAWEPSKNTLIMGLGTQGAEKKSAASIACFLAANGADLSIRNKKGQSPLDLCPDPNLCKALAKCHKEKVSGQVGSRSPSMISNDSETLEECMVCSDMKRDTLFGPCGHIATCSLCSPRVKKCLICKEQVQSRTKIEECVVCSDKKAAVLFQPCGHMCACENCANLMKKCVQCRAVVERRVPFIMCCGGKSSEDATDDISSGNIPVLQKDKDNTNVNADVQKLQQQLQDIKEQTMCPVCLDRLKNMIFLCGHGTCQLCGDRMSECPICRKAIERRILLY
Sequence of UniProt Q96S97 (Q96S97 whole entry, looked up): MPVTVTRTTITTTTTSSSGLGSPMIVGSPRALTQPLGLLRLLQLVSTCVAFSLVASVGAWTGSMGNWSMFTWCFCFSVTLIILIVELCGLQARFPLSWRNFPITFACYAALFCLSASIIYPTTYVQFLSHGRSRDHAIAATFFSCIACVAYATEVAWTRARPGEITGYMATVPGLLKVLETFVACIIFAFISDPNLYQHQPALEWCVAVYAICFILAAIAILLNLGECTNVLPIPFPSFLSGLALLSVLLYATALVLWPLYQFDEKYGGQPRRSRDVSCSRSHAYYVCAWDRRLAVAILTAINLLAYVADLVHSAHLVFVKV
Sequence of UniProt Q8IV50 (Q8IV50 whole entry): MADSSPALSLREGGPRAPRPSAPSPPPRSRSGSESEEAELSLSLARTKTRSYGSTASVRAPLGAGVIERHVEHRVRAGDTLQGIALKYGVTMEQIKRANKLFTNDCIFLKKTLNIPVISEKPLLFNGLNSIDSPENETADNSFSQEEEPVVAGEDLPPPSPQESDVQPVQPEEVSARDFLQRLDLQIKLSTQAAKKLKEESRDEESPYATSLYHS
Sequence of UniProt Q9ULC4 (Q9ULC4 whole entry, looked up): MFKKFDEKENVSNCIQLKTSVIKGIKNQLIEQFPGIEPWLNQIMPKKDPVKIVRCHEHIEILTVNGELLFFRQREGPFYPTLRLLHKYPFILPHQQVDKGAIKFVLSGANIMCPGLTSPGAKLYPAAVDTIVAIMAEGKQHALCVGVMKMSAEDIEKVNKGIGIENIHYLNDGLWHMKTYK
Sequence of UniProt Q9Y333 (Q9Y333 whole entry, looked up): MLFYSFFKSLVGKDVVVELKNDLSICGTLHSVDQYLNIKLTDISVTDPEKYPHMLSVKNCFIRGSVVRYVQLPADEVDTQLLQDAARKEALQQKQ

Target	probe-labelled cysteine peptide fold change (10 µM)	probe-labelled cysteine peptide fold change (50 µM)
MMS19_Q96T76_750_ELLELSCCHSCPFSSTAAAK (UniProt Q96T76)	-0.103	-1.11
MCMBP_Q9BTE3_325_LQHINPLLPACLNK (UniProt Q9BTE3)	-0.451	-1.87
MARS_P56192_389_CEHCAR (UniProt P56192)	-0.00939	-0.304
MACF1_Q9UPN3_3109_EIACGAQSEPFPCMTPRPEGLHYQESDGK (UniProt Q9UPN3)	-0.348	-0.619
MFN1_Q8IWA4_513_LCSDFQEDIVFR (UniProt Q8IWA4)	-0.0991	0.451
LIMD1_Q9UGP4_401_LSPTSLVHPVMSTLPELSCK (UniProt Q9UGP4)	-0.0884	-0.436
MTHFD1_P11586_236_GEWIKPGAIVIDCGINYVPDDKKPNGR (UniProt P11586)	-0.116	-1.23
LUC7L3_O95232_40+43_YYLCGFCPAELFTNTR (UniProt O95232)	0.232	-0.733
MYBBP1A_Q9BQG0_623_SPAESCDLLGDIQTCIR (UniProt Q9BQG0)	-0.0385	-0.16
LILRB4_Q8NHJ6_330_SSPAADVQGENFCAAVK (UniProt Q8NHJ6)	-0.385	-0.214
MICALL1_Q8N3F8_597_GSSGPQPAKPCSGATPTPLLLVGDR (UniProt Q8N3F8)	-0.17	-0.459
MYCBP2_O75592_505_CLHACGISLFDLEK (UniProt O75592)	0.122	0.236
LYST_Q99698_2223_SEDDSPGDESCPR (UniProt Q99698)	-0.367	-1.41
MCM2_P49736_661_FDILCVVR (UniProt P49736)	0.242	0.398
LPIN3_Q9BQK8_443_SLRDPNPEHEPEPTLDTVDTIALSLCGGLADSR (UniProt Q9BQK8)	-0.112	0.0613
MMP14_P50281_574_RLLYCQR (UniProt P50281)	-0.276	-0.518
LRPPRC_P42704_571_YCQEPR (UniProt P42704)	0.261	0.6
MCM4_P33991_328_IAEPSVCGR (UniProt P33991)	0.0169	-0.0125
MYD88_Q99836_168_FDAFICYCPSDIQFVQEMIR (UniProt Q99836)	0.412	-1.05
MGAT2_Q10469_378_IFHAGDCGMHHK (UniProt Q10469)	-0.125	-0.149
MCM2_P49736_406_DAILLADLVDSCK (UniProt P49736)	-0.0605	0.3
LY75_O60449-2_1697_NQCTDHGADMISIHNEEENAFILDTLK (UniProt O60449)	-0.0829	0.022

Target	probe-labelled cysteine peptide fold change (10 µM)	probe-labelled cysteine peptide fold change (50 µM)
MAPK9_P45984_222_GCVIFQGTDHIDQWNK (UniProt P45984)	-0.0703	0.0724
MDN1_Q9NU22_2158_CLGEGGK (UniProt Q9NU22)	-0.171	-1.54
MCEE_Q96PE7_166_DCGGVLVELEQA (UniProt Q96PE7)	-0.0643	0.17
LSS_P48449_471_CPHVTEHIPR (UniProt P48449)	-0.184	-0.209
MED13_Q9UHV7_681_NQCLSAIASDAEQEPK (UniProt Q9UHV7)	0.327	0.0925
MAGT1_Q9H0U3_87_QCVVCK (UniProt Q9H0U3)	-0.137	0.464
MRPS30_Q9NP92_393_NICWGTQSK (UniProt Q9NP92)	-0.226	-0.187
MGAT2_Q10469_386_KTCRPSTQSAQIESLLNNNK (UniProt Q10469)	-0.194	-0.657
MAK16_Q9BXY0_39_NEYSLTGLCNR (UniProt Q9BXY0)	0.173	-0.348
MTMR3_Q13615_473_CPVFLQWLDCVHQLQR (UniProt Q13615)	-0.0651	0.044
LIMS1_P48059_193_MGVPICGACR (UniProt P48059)	-0.104	-0.269
LYSMD2_Q8IV50_106_LFTNDCIFLK (UniProt Q8IV50)	-0.192	-1.77
MYADM_Q96S97_279_SRDVSCSR (UniProt Q96S97)	1.07	1.22
MRPL35_Q9NZE8_150_EFVFCNK (UniProt Q9NZE8)	-0.362	-0.257
MTCH2_Q9Y6C9_49_QVCQLPGLFSYAQHIASIDGR (UniProt Q9Y6C9)	-0.0446	0.0916
MRC2_Q9UBG0_1234_TTSCDTK (UniProt Q9UBG0)	-0.27	-0.499
MATR3_P43243_230_CRDDSFFGETSHNYHK (UniProt P43243)	0.00308	-0.311
MYBL2_P10244_147_SCWTEEEDRIICEAHK (UniProt P10244)	0.166	-0.335
METAP2_P50579_263_IIDCAFTVTFNPK (UniProt P50579)	0.171	0.0277
MMS19_Q96T76_331_REVFQTASERVEAEGLAALHSLTACLSR (UniProt Q96T76)	-0.452	0.0397
LSM2_Q9Y333_26_DVVVELKNDLSICGTLHSVDQYLNIK (UniProt Q9Y333)	0.0504	-0.543
LGALS3_P17931_173_VIVCNTK (UniProt P17931)	0.0884	-0.00184

Target	probe-labelled cysteine peptide fold change (10 µM)	probe-labelled cysteine peptide fold change (50 µM)
MCM2_P49736_584_GVCLIDEFDK (UniProt P49736)	0.0289	0.142
MRI1_Q9BV20_168_VTVLTHCNTGALATAGYGTALGVIR (UniProt Q9BV20)	0.147	0.0771
MUT_P22033_560_CTVGEITDALK (UniProt P22033)	0.0307	0.0797
MBD2_Q9UBB5_111_GRPPSGGSGLGGDGGGCGGGGSGGGGAPR (UniProt Q9UBB5)	-0.142	-1.1
LRRC40_Q9H9A6_227_HLDCNSNLLETIPPELAGMESLELLYLRR (UniProt Q9H9A6)	-0.229	-0.459
MCTS1_Q9ULC4_144_QHALCVGVMK (UniProt Q9ULC4)	0.104	-0.154
MTHFD1L_Q6UB35_906_YTQQGFGNLPICMAK (UniProt Q6UB35)	-0.063	-0.0614
LIG3_P49916_929_KAADETLCQTK (UniProt P49916)	-0.152	-1.24
LUC7L3_O95232_58_SDLGPCEK (UniProt O95232)	-0.112	-0.363
MCM5_P33992_221_CVDFQTLK (UniProt P33992)	0.05	-0.397
MRPS18A_Q9NVS2_186_DNVCYSR (UniProt Q9NVS2)	-0.0735	-0.099
LRCH4_O75427_283_GSALGDLAPSRPPSFSPCPAEDLFPGHR (UniProt O75427)	-1.16	-1.33
MITD1_Q8WV92_226_FSLGYCDFDLRPCHETTVDIFHK (UniProt Q8WV92)	0.0984	0.0591
MYH9_P35579_988_KLEEEQIILEDQNCK (UniProt P35579)	-0.0561	-0.0225
MIB1_Q86YT6_103_CAECTNYDLCTVCYHGDK (UniProt Q86YT6)	0.0824	-0.0966
LRP1_Q07954_3021_GGDPHSCK (UniProt Q07954)	-0.193	-0.308
MMADHC_Q9H3L0_261+262_HLGFSVDDLGCCK (UniProt Q9H3L0)	-0.412	-1.16
MCRS1_Q96EZ8_84_CSGSEPSSSEK (UniProt Q96EZ8)	-0.0254	-0.104
MDN1_Q9NU22_3985_KFEAVLSEPCR (UniProt Q9NU22)	-0.313	-0.0822
MARS_P56192_38_AEVLISTVGPEDCVVPFLTRPK (UniProt P56192)	-0.0722	0.0548
MBTD1_Q05BQ5_288_VSESMQYPFKPCMR (UniProt Q05BQ5)	0.00855	0.00392
MRC2_Q9UBG0_201_YDNQWFHGCTSTGR (UniProt Q9UBG0)	-2.14	-2.04

Target	probe-labelled cysteine peptide fold change (10 µM)	probe-labelled cysteine peptide fold change (50 µM)
MYH9_P35579_789_ITDVIIGFQACCR (UniProt P35579)	-0.109	-0.0345
MMADHC_Q9H3L0_261_HLGFSVDDLGCCK (UniProt Q9H3L0)	-0.3	-1.27
MRPS31_Q92665_356_HFMELVTCGLSK (UniProt Q92665)	0.0457	-0.112
MSTO1_Q9BUK6_232_LHFYVEECDYLQGFQILCDLHDGFSGVGAK (UniProt Q9BUK6)	0.444	1.33
MCM5_P33992_355_AIACLLFGGSRK (UniProt P33992)	-0.159	-0.759
MSI1_O43347_167_VCEIHFHEINNK<|>MSI2_Q96DH6_168_VCEIHFHEINNK (UniProt Q96DH6+O43347)	0.163	0.236
MSTO1_Q9BUK6_347_LCSSPVSMVHLADMLSFCGK (UniProt Q9BUK6)	0.0999	0.248
MYCBP2_O75592_4318_QVFKEEEEAIKVDLHEGCGR (UniProt O75592)	-0.166	-0.439
MYCBP2_O75592_3392_MPCLYLQTLAR (UniProt O75592)	-0.0844	-0.345
MDN1_Q9NU22_3195_ELLCQLLTSLHHFVGEGESK (UniProt Q9NU22)	-0.696	-1.2
MAP2K2_P36507_384_SEVEEVDFAGWLCK (UniProt P36507)	0.0856	0.0969
MRPL53_Q96EL3_21_VQFCPFEK (UniProt Q96EL3)	0.0106	-0.103
MORC3_Q14149_15_LSALCPK (UniProt Q14149)	-0.27	-1.37
MRPL44_Q9H9J2_96_TAFVNSCYIK (UniProt Q9H9J2)	-0.0364	-0.21
MTR_Q99707_798_NIVGVVLGCNNFR (UniProt Q99707)	0.00546	-0.26
MDN1_Q9NU22_3308_MDRLDNLTCHLLK (UniProt Q9NU22)	-0.00667	-0.264
LRRK2_Q5S007_1187_FSCIPEAILNLPHLR (UniProt Q5S007)	-0.0375	-0.109
MCMBP_Q9BTE3_249_VYEDWDCFK (UniProt Q9BTE3)	-0.042	-0.0294
MTA3_Q9BTC8_109_CSVALLNETESVLSYLDK (UniProt Q9BTC8)	0.791	0.971
